In PubChem BioAssay (Tox21):
“And” between values parts separate entries of the source, which are not always exact repeats. Equal entries are not always repeated. Results filed as inconclusive are left out. The source made the active and inactive calls. Unless noted, calls come from the whole dose curve; as a rule, active = well fitted curve in the direction sought with a large enough effect in the repeat runs; inconclusive = weak or mixed curves; inactive = no such curve, though single readings can be large; an effect the other way counts as inactive or inconclusive.

Assays:
[1] = qHTS assay to identify small molecule agonists of the vitamin D receptor (VDR) signaling pathway - cell viability counter screen (AID 743224); note: nearly all actives have a fitted effect of over 50% in size; note: potency is the fitted concentration of half-maximal effect
Method in brief: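 Here cell health was gauged by luminescent ATP detection (CellTiter-Glo, 30 min RT) in VDR-bla cells that had been incubated with test compounds for 16 h at 37C and 5% CO2.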

[2] = qHTS assay to identify small molecule agonists of the NFkB signaling pathway (AID 1159509; active = well fitted curve in the direction sought with a large enough effect in the signal ratio in the repeat runs, not every such curve was filed as active; the % refers to the signal ratio; note: series mostly up to about 61 µM; % is set by controls: 0 for no effect and ±100 for the full control effect)
Method in brief: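 NFkB-bla ME-180 cells carry a beta-lactamase reporter under an NF-kB response element. They were plated overnight, then exposed to compounds for 5 h at 37 C. Read-out is LiveBLAzer FRET after 1.5 hr at room temperature (405 nm excitation; 460/530 nm emission).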

[3] = qHTS assay to identify small molecule agonists of the NFkB signaling pathway - cell viability counter screen (AID 1159515; calls by dose curve; note: series mostly up to about 61 µM; % is set by controls: 0 for no effect and ±100 for the full control effect; nearly all actives have a fitted effect of over 55% in size)
Method in brief: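 5 hr compound treatment of NFkB-bla ME-180 cells (2,000/well, seeded overnight beforehand), followed by reporter substrate for 1.5 hr. CellTiter-Glo added afterward; luminescence after 30 min RT.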

[4] = qHTS assay to identify small molecule agonists of the endoplasmic reticulum stress response signaling pathway (AID 1159516; active = well fitted activation curve with a large enough effect in the signal ratio in the repeat runs, not every such curve was filed as active; the % refers to the signal ratio; note: % is set by controls: 0 for no effect and ±100 for the full control effect)
Method in brief: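 Reporter HeLa cells (ESRE-beta-lactamase) underwent 5 hr compound incubation at 37 C and 5% CO2 in quantitative HTS format. Detection followed 2 hr of FRET substrate loading at room temperature.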

[5] = qHTS assay to identify small molecule antagonists of the retinoid-related orphan receptor gamma (ROR-gamma) signaling pathway - cell viability counter screen (AID 1159520); note: % is set by controls: 0 for no effect and ±100 for the full control effect; nearly all actives have a fitted effect of over 50% in size
Method in brief: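 Tet-on ROR gamma CHO cells were given compounds for 2 hr, then doxycycline hyclate at 1 uM final, and incubated 16 hr at 37 C. Viability was measured as ATP content by CellTiter-Glo luminescence.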

[6] = biological target: Nuclear receptor ROR-gamma (Homo sapiens) (UniProt P51449); experiment: qHTS assay to identify small molecule antagonists of the retinoid-related orphan receptor gamma (ROR-gamma) signaling pathway (AID 1159521; note: nearly all actives have a fitted effect of over 50% in size; note: potency is the fitted concentration of half-maximal effect)
Method in brief: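 Test compounds were applied to Tet-on RORγ CHO cells 2 h ahead of doxycycline hyclate (1 uM final). Luciferase reporter activity was quantified by luminescence after 16 h at 37 C and 5% CO2.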

[7] = qHTS assay to identify small molecule agonists of the AP-1 signaling pathway - cell viability counter screen (AID 1159525; calls by dose curve; note: nearly all actives have a fitted effect of over 55% in size)
Method in brief: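 AP-1-bla ME-180 cells in Opti-MEM with 0.5% dialyzed FBS, compound exposure 5 h at 37 C in 15-point titration. Viability read in the same wells as ATP content by CellTiter-Glo luminescence, normalised to tetra-n-octylammonium bromide and DMSO controls.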

[8] = qHTS assay to identify small molecule agonists of the RXR signaling pathway - cell viability counter screen (AID 1159529); note: series mostly up to about 77 µM; % is set by controls: 0 for no effect and ±100 for the full control effect; nearly all actives have a fitted effect of over 50% in size
Method in brief: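 Compounds dissolved in DMSO were pinned onto HEK 293T cells carrying a beta-lactamase reporter under RXR-alpha control and incubated 16 hr. Cytotoxicity was then quantified by CellTiter-Glo luminescence.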

[9] = qHTS assay to identify small molecule antagonists of the estrogen related receptor (ERR) signaling pathway - cell viability counter screen (AID 1224818);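 note: series mostly up to about 46 µM; viability measured after 17.5 h of compound exposure; % is set by controls: 0 for no effect and ±100 for the full control effect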
Method in brief: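 In the same ERR cell assay, compound-treated wells (17.5 h, 37 C) were multiplexed with a fluorogenic viability reagent, CellTiter-Fluor, read after 30 min to flag cytotoxic substances.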

[10] = qHTS assay to identify small molecule antagonists of the estrogen related receptor signaling pathway with the pleiotropic PPARgamma coactivator (PGC) cell viability counter screen (AID 1224822; note: series mostly up to about 46 µM; % is set by controls: 0 for no effect and ±100 for the full control effect)
Method in brief: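 Compounds in DMSO, with positive and negative controls, were applied to PGC/ERR cells (2,000/well) and left 17.5 h at 37 C before CellTiter-Fluor detection.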

[11] = qHTS assay to identify small molecule antagonists of the vitamin D receptor (VDR) signaling pathway - cell viability counter screen (AID 743225)
Method in brief: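 Compounds were pinned onto VDR-bla HEK 293T cells together with 1-alpha,25-dihydroxyvitamin D3 at 3 nM final. After 16 h at 37C and 5% CO2 plus the reporter readout, cell viability was measured by CellTiter-Glo luminescence (30 min, room temperature).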

[12] = qHTS assay to identify small molecule agonists of the AP-1 signaling pathway (AID 1159526; calls by dose curve; note: % is set by controls: 0 for no effect and ±100 for the full control effect)
[13] = biological target: Retinoic acid receptor RXR-alpha (Homo sapiens) (UniProt P19793); experiment: qHTS assay to identify small molecule agonists of the RXR signaling pathway (AID 1159527; calls by dose curve; note: % is set by controls: 0 for no effect and ±100 for the full control effect; nearly all actives have a fitted effect of over 35% in size)
Sequence of Retinoic acid receptor RXR-alpha (Homo sapiens) (P19793 whole entry, looked up): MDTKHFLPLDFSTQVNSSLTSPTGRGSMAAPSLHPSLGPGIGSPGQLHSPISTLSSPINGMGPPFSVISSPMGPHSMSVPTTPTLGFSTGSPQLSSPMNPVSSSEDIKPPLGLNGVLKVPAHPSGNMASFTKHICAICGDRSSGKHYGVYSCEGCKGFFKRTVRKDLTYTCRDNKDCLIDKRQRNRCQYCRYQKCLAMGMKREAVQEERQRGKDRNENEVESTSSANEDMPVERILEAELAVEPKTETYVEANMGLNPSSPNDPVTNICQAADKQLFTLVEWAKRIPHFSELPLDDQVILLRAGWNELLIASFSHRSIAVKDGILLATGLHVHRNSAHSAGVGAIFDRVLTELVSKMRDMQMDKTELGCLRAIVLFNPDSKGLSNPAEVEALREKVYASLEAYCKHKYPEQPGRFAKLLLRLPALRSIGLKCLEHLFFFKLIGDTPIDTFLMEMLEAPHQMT
Method in brief: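 Using 9-cis retinoic acid as the reference agonist, chemicals were tested in HEK 293T cells […] for 16 hr; substrate loading lasted 2 hr at room temperature.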

[14] = qHTS assay to identify small molecule antagonists of the retinoid acid receptor (RAR) signaling pathway - cell viability counter screen (AID 1159551); note: % is set by controls: 0 for no effect and ±100 for the full control effect; nearly all actives have a fitted effect of over 35% in size
Method in brief: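 Seed C3RL4 cells; next day add compound, then retinol to 1 uM final; incubate 6 h at 37 C; add CellTiter-Glo; read luminescence after 30 min at RT.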

[15] = qHTS assay to identify small molecule antagonists of the retinoic acid receptor (RAR) signaling pathway (AID 1159552)
Method in brief: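 Test chemicals and DMSO controls were pin-transferred onto C3RL4 cells a day after seeding; retinol (1 uM final) followed at once. Luminescent reporter output was quantified after 6 hr of co-incubation and 30 min with detection reagent.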

[16] = qHTS assay to identify small molecule agonists of the retinoic acid receptor (RAR) signaling pathway (AID 1159553); note: % is set by controls: 0 for no effect and ±100 for the full control effect
Method in brief: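 Activation of retinol signaling was monitored via a RARE luciferase reporter in C3RL4 cells. After 6 hr compound treatment at 37 C, detection reagent was added for 30 min at room temperature before luminescence reading.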

[17] = qHTS assay to identify small molecule agonists of the endoplasmic reticulum stress response signaling pathway - cell viability counter screen (AID 1159517; calls by dose curve)
Method in brief: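 ESRE-bla HeLa cells, 1,500 per well, seeded overnight then treated with compounds for 5 hr at 37 C. After the beta-lactamase read, viability in the same wells is measured by CellTiter-Glo luminescence after 30 min at room temperature.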

CC(C)(C)c1ccc(O)c(O)c1
inactive: outcome [2] | outcome [3] | outcome [4] | outcome [5] | Potency [7] | Potency [8] | outcome [9] | outcome [10]
active: Potency [1] 25.4 µM | Potency [6] 25.2 µM and 27.3 µM

CCSC(=O)N(CC(C)C)CC(C)C
inactive: Potency [1] | Potency [11] | outcome [2] | outcome [3] | outcome [4] | outcome [5] | Potency [6] | Potency [7] | outcome [12] | Potency [13] | Potency [8] | outcome [14] | Potency [15] | Potency [16]

CCCCC/C=C\CCC=O
inactive: Potency [1] | Potency [11] | outcome [2] | outcome [3] | outcome [4] | outcome [5] | Potency [6] | Potency [7] | outcome [12] | Potency [13] | Potency [8] | outcome [14] | Potency [15] | Potency [16]

CCCCCCOC(=O)CCCCC(=O)OCCCCCC
inactive: Potency [11] | outcome [2] | outcome [3] | outcome [17] | outcome [5] | Potency [6] | Potency [7] | outcome [12] | Potency [13] | Potency [8] | outcome [14] | Potency [15] | Potency [16]

COCCCOCCCOC
inactive: Potency [11] | outcome [2] | outcome [3] | outcome [17] | outcome [5] | Potency [6] | Potency [7] | outcome [12] | Potency [13] | Potency [8] | outcome [14] | Potency [15] | Potency [16]

O=C1CCCC(=O)C1
inactive: Potency [1] | Potency [11] | outcome [2] | outcome [3] | outcome [17] | Potency [6] | Potency [7] | outcome [12] | Potency [13] | Potency [8] | outcome [14] | Potency [15] | Potency [16]

CCC(C)C1CCCCC1=O (stereo not drawn)
inactive: Potency [11] | outcome [2] | outcome [3] | outcome [17] | outcome [5] | Potency [6] | Potency [7] | outcome [12] | Potency [13] | Potency [8] | outcome [14] | Potency [15] | Potency [16]

CC1(C)C(O)C(C)(C)C1O (stereo not drawn)
inactive: Potency [1] | Potency [11] | outcome [2] | outcome [3] | outcome [17] | outcome [5] | Potency [6] | Potency [7] | outcome [12] | Potency [13] | Potency [8] | outcome [14] | Potency [15] | Potency [16]

O=C[C@H](O)[C@@H](O)[C@H](O)[C@H](O)CO
inactive: Potency [1] | Potency [11] | outcome [3] | outcome [4] | outcome [17] | outcome [5] | Potency [6] | Potency [7] | outcome [12] | Potency [13] | Potency [8] | outcome [14]

CC(C)(C)c1nnc(NS(=O)(=O)c2ccccc2)s1
inactive: Potency [1] | Potency [11] | outcome [2] | outcome [3] | outcome [5] | Potency [6] | Potency [7] | outcome [12] | Potency [13] | Potency [8] | outcome [14] | Potency [15] | Potency [16]

C[C@@H]1CCN(C(=O)[C@H](CCCN=C(N)N)NS(=O)(=O)c2cccc3c2NC[C@H](C)C3)[C@@H](C(=O)O)C1
inactive: Potency [1] | Potency [11] | outcome [2] | outcome [3] | outcome [17] | Potency [6] | Potency [7] | outcome [12] | Potency [13] | Potency [8] | outcome [14] | Potency [15] | Potency [16]

N#Cc1ccc(C2CCCc3cncn32)cc1 (stereo not drawn)
inactive: Potency [1] | outcome [2] | outcome [3] | outcome [17] | outcome [5] | Potency [6] | Potency [7] | outcome [12] | Potency [8] | outcome [14] | Potency [15] | Potency [16]

CC(=O)N(CC(O)CO)c1c(I)c(C(=O)NCCO)c(I)c(C(=O)NCC(O)CO)c1I (stereo not drawn)
inactive: Potency [11] | outcome [2] | outcome [3] | outcome [17] | outcome [5] | Potency [6] | Potency [7] | outcome [12] | Potency [13] | Potency [8] | outcome [14] | Potency [15] | Potency [16]

CCCC(=O)O[C@]1(C(=O)CO)CC[C@H]2[C@@H]3CCC4=CC(=O)CC[C@]4(C)[C@H]3[C@@H](O)C[C@@]21C
inactive: Potency [1] | Potency [11] | outcome [2] | outcome [3] | outcome [17] | outcome [5] | Potency [6] | Potency [7] | outcome [12] | Potency [13] | Potency [8] | outcome [14] | Potency [15] | Potency [16]

N[C@@H](C(=O)N[C@@H]1C(=O)N2C(C(=O)O)=C(Cl)CS[C@H]12)c1ccccc1
inactive: activity change, negative = cytotoxicity [1] 12.3% [at 13.2 µM] | viability change, negative = cytotoxic [11] -2.62% [at 6.95 µM] | activation [2] -0.195% [at 6.95 µM] | activity, negative = cytotoxic [3] 6.68% [at 6.95 µM] | activity, negative = cytotoxicity [5] 0.217% [at 8.39 µM] | activity change, negative = inhibition [6] 46.6% [at 8.39 µM] | viability change, negative = cytotoxic [7] 3.61% [at 6.97 µM] | activation [12] 0.719% [at 6.97 µM] | activation [13] 3.92% [at 6.98 µM] | activity change, negative = cytotoxicity [8] 16.6% [at 6.97 µM] | activity change, negative = cytotoxicity [14] 2.73% [at 8.39 µM] | activity, negative = inhibition [15] -6.75% [at 8.39 µM] | activation [16] 0.152% [at 8.36 µM]

CCOC(=O)C(=O)OCC
inactive: Potency [11] | outcome [2] | outcome [3] | outcome [17] | outcome [5] | Potency [6] | Potency [7] | outcome [12] | Potency [13] | Potency [8] | outcome [14] | Potency [15] | Potency [16]

NC(=O)COCCN1CCN(C(c2ccccc2)c2ccc(Cl)cc2)CC1 (stereo not drawn)
inactive: Potency [1] | Potency [11] | outcome [2] | outcome [3] | outcome [5] | Potency [7] | outcome [12] | Potency [13] | Potency [8] | outcome [14] | Potency [15] | Potency [16]
active: Potency [6] 2.66 µM

C=COCC1CCC(CO)CC1 (stereo not drawn)
inactive: Potency [1] | Potency [11] | outcome [2] | outcome [3] | outcome [17] | Potency [6] | Potency [7] | outcome [12] | Potency [13] | Potency [8] | outcome [14] | Potency [15] | Potency [16]
